mHTT CaM bind = disrupts binding of mutant huntingtin to calmodulin. P42858. AlphaScreen His-mHTT/GST-CaM binding, luminescence. inhibition, % at 15 µM. 190,000 tested, 3.6% active
Target sequence (P42858 whole entry, looked up, change not shown): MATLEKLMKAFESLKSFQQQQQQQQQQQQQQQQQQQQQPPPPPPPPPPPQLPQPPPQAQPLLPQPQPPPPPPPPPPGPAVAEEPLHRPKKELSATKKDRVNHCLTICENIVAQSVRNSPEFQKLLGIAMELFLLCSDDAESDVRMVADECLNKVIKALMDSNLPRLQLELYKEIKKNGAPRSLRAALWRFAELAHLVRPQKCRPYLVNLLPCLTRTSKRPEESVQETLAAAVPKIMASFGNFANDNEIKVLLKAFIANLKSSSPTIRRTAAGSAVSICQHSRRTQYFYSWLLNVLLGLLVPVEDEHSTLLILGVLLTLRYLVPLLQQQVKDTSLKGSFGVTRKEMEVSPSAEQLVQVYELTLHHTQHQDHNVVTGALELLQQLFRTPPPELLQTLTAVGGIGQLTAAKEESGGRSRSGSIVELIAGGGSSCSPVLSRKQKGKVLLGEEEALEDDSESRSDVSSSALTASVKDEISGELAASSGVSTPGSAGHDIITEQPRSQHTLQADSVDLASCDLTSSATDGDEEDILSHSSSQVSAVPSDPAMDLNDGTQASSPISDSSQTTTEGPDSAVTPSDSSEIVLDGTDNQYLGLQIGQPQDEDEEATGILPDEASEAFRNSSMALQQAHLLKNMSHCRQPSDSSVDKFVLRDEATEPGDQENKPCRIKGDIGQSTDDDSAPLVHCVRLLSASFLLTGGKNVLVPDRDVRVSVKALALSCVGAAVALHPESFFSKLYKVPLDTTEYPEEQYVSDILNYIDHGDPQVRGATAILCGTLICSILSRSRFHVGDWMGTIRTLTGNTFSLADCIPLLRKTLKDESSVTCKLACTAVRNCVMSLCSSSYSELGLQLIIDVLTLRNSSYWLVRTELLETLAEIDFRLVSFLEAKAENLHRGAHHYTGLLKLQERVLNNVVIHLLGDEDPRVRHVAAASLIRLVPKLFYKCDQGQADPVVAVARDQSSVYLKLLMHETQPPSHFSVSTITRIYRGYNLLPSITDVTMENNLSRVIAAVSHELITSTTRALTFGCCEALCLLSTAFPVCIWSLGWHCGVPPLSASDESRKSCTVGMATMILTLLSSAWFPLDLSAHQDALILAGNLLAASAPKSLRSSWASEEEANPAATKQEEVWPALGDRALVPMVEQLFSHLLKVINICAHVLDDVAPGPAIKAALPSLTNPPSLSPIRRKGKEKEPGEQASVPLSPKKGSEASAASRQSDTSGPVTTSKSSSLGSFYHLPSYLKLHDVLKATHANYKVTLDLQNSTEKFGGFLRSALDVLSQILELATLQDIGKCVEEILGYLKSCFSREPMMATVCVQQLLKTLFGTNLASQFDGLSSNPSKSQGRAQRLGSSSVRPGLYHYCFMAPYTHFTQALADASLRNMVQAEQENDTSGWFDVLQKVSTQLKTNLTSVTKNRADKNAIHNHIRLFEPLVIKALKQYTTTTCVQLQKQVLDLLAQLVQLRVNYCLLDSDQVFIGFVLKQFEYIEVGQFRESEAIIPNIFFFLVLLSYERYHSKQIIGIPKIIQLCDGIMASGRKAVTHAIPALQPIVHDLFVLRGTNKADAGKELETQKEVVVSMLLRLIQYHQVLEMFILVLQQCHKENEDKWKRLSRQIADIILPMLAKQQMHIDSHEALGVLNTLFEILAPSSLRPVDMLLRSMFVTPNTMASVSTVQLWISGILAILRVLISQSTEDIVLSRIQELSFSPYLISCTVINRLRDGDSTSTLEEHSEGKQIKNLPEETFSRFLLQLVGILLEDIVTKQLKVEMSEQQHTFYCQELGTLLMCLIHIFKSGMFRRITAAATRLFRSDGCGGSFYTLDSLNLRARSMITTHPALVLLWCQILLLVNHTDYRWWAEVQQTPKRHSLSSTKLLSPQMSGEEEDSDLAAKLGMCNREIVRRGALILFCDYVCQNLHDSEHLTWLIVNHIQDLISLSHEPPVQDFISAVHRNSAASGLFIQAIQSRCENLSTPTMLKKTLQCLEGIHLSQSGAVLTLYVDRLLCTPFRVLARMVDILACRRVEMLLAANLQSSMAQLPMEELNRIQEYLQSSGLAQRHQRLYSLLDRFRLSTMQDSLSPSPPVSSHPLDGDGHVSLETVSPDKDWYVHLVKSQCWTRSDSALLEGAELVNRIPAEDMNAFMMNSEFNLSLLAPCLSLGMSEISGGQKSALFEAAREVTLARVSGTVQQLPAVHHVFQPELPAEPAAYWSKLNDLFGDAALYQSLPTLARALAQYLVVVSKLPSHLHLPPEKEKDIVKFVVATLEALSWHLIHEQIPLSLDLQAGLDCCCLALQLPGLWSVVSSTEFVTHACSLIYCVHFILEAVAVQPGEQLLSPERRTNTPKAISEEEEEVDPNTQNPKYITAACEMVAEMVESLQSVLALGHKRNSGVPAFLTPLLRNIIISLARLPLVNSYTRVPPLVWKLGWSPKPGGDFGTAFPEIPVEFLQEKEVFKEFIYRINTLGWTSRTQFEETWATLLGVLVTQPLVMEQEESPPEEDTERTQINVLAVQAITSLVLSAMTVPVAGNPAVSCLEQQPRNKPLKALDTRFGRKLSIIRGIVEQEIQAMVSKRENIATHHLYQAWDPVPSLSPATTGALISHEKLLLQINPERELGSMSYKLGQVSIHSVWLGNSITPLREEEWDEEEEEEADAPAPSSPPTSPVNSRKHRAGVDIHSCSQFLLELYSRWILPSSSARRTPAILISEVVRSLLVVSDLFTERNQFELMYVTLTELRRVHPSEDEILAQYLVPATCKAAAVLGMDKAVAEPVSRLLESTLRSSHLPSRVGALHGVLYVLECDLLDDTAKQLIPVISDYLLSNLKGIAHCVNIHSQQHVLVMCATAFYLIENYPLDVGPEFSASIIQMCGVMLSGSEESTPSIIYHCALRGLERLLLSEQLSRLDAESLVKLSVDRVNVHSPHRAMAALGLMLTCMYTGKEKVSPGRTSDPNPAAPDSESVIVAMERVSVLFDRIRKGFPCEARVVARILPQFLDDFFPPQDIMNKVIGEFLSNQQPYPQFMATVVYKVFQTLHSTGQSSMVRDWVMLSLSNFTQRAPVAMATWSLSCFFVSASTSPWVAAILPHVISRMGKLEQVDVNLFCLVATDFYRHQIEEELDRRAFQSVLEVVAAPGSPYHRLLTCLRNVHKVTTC
Pf apPOL block = Pf-apPOL DNA polymerase inhibition; Recombinant Pf-apPOL, molecular beacon fluorescence, 1.5 h; inhibition, % at 10 µM; 210,000 tested, 0.25% active; AID 1794808
Each line names hits and unclear results; the compound was inactive in the other large screens; ! = repeats disagree. Hits are enriched below; roughly 3.5% of the tested compounds scored in any of these assays. No stated cut-off is given here; in the data, active means inhibition above about 50%; inactive means the rest.

Ic1ccc2c(c1)C1C=CCC1C(c1ccncc1)N2 (stereo unspecified)	mHTT CaM bind 95.0
CC1=C(C(=O)Nc2ccc(Cl)cc2)C(c2cccc([N+](=O)[O-])c2)n2c(nc3ccccc32)N1 (stereo unspecified)	mHTT CaM bind 72.0
O=C(O)c1cccc2c1NC(C(=O)O)C1CC=CC21 (stereo unspecified)	mHTT CaM bind 77
COc1ccc(C2CC(=O)C3=C(C2)Nc2ccccc2NC3c2ccc(C)s2)cc1OC (stereo unspecified)	none
Fc1ccc(Nc2nc(-c3ccc(Cl)cc3)cs2)cc1	mHTT CaM bind 70.8
COc1cccc(C(C)NC(=O)C2CCN(c3cn[nH]c(=O)c3)CC2)c1 (stereo unspecified)	none
O=[N+]([O-])c1ccc(N=Nc2ccc3c(c2)[nH]c2ccccc23)cc1	none (no result: mHTT CaM bind)
O=S(=O)(c1cccs1)N1CCC(n2c(-c3ccoc3)nc3cccnc32)C1 (stereo unspecified)	none
COc1cccc(C(=O)N2CCCC2c2cc(C)no2)c1 (stereo unspecified)	none
NS(=O)(=O)c1cccc(NS(=O)(=O)c2ccccc2)c1	none (no result: mHTT CaM bind)
COc1ccc(-c2cc3nc4c(c(=O)n3[nH]2)CCN(C(=O)c2ccc(C)c(F)c2)C4)cc1	none
O=[N+]([O-])c1ccc(Cc2ccncc2)cc1	none
COc1ccc(C(Nc2cc(C)ccn2)c2ccc3cccnc3c2O)cc1O (stereo unspecified)	mHTT CaM bind 100
O=C1CSC(c2cc3c(cc2[N+](=O)[O-])OCO3)N1c1ccccc1F (stereo unspecified)	none
COc1ccc(C=Nc2c(-c3ccc(O)c(OC)c3)nc3ccccn23)cc1O	none
O=C(CCN1C(=O)c2ccccc2C1=O)Nc1ccccc1Cl	none
COc1ccc2cc(C(=O)NC(C)=O)c(=Nc3ccc(C(F)(F)F)cc3)oc2c1	Pf apPOL block 66
O=C(Nc1ccc(I)cc1Cl)c1ncn[nH]1	mHTT CaM bind 96
COc1ccc(-n2c(C)c3c(C)nnc(C)c3c2C)cc1OC	none
CC(=O)Nc1ccc(OCc2cn(CC(=O)c3ccc(O)cc3)nn2)cc1	mHTT CaM bind 52
O=C(NC(Nc1ccccc1)C(Cl)(Cl)Cl)c1cccc(Cl)c1 (stereo unspecified)	none
O=C(O)c1cccc(S(=O)(=O)N2CCCCCC2)c1	none
C=CCc1cc(/C=C2/C(=O)N(c3ccccc3)N=C2C)cc(OCC)c1O	none
O=C(CNCc1ccccc1)N1c2ccccc2Sc2ccc(Cl)cc21	mHTT CaM bind 97.2
Cc1ccc(C(O)=CC(=O)C(=O)NNC(=O)c2ccccc2Nc2ccccc2)c(C)c1	none (no result: mHTT CaM bind)
O=[N+]([O-])c1ccc(N2CCc3ccccc32)c([N+](=O)[O-])c1	mHTT CaM bind 56
CC(C)c1ccc(/C=C/C(=O)Nc2nc3ccc(S(C)(=O)=O)cc3s2)cc1	none
COc1ccc(C2SCCN2C(=O)c2ccccc2C(=O)O)cc1Br (stereo unspecified)	none
COc1cccc(N2CC(C(=O)O)CC2=O)c1 (stereo unspecified)	none
Cc1ccc2[nH]c3c(c2c1)CCCC3=O	none
COc1ccc(CCCC(=O)Nc2ccc(Cl)cc2C)cc1	none
CC(=O)NC(c1ccccc1Cl)c1cc([N+](=O)[O-])c2cccnc2c1O (stereo unspecified)	mHTT CaM bind 100
Cc1ccsc1C(=O)N1CCC(n2nc(-c3ccsc3)ccc2=O)CC1	mHTT CaM bind 96.2
Cc1ccc(NC(=O)c2cccc(S(=O)(=O)Nc3cccc(C(=O)O)c3)c2)cc1	none
O=C(c1ccnc(N2CCCCC2)n1)N1CCN(c2cccc(Cl)c2)CC1	mHTT CaM bind 56
CCOc1ccc(NC(=O)c2c(NC(=O)CNCC3CCCO3)sc3c2CCC3)cc1 (stereo unspecified)	none
O=C(NC1CC2CC1N(C(=O)c1cnccn1)C2)c1ccccc1 (stereo unspecified)	none
COc1ccc(OC)c(NC(=O)c2sc3nc(C)nc(N4CCC(C)CC4)c3c2C)c1	none
CC1CCC(C(=O)NC2CCc3[nH]c4ccc(Br)cc4c3C2)CC1 (stereo unspecified)	mHTT CaM bind 97
CCNCCNC(=O)c1c(O)c2cc(F)cc3c2n(c1=O)C(C)CC3 (stereo unspecified)	mHTT CaM bind 98.0
CCc1[nH]nc2c1C1(CCOCC1)C(C#N)=C(N)O2	none (no result: Pf apPOL block)
CC(=O)N1CCC2(CC1)N=C(c1ccccc1O)CC(c1ccccc1O)N2 (stereo unspecified)	none
S=c1[nH]nc(C2CCCCC2)n1/N=C\c1c[nH]c2ccccc12	none (no result: Pf apPOL block)
Oc1ccc(CNc2ccc3cn[nH]c3c2)cc1	none
Cn1c(=O)c2c(-c3ccccn3)c(NCc3ccccc3)oc2n(C)c1=O	none
Cc1ccc(N2C(=O)c3ccccc3NC2c2ccc(F)cc2)cc1 (stereo unspecified)	none
Cc1ccc(NC(=O)N2CCCC(CCC(=O)N3CCC(Cc4ccccc4)CC3)C2)cc1 (stereo unspecified)	mHTT CaM bind 54
C=CCn1c(C(=O)NCc2ccncc2)cc2sc(Br)cc21	mHTT CaM bind 51
O=C(Nc1ccc2c(c1)OCO2)C1CCCN(c2cnn(Cc3ccccc3)c(=O)c2)C1 (stereo unspecified)	mHTT CaM bind 69.3
Cc1c(C(=O)N2CCN(c3ccc(F)cc3)CC2)sc2nc(-c3ccccc3)cn12	none
COc1ccc(-c2ccc(C(=O)N3CCCCC3)s2)c(OC)c1OC	none
CCc1ccc(S(=O)(=O)N=C2C=C(Nc3ccccc3)C(=O)c3ccccc32)cc1	mHTT CaM bind 93
COc1cc(OC)c(C2SCCN2S(=O)(=O)c2ccc(Br)cc2)cc1OC (stereo unspecified)	mHTT CaM bind 51
Cc1ccc(CC(=O)Nc2nnc(C3CC(=O)N(c4ccccc4)C3)o2)cc1 (stereo unspecified)	none
O=C(CCCn1c2ccccc2c(=O)c2ccccc21)Nc1cccnc1Cl	none
C=CC(COCc1ccccc1)N(Cc1ccc(OC)cc1)S(=O)(=O)c1ccccc1Br (stereo unspecified)	none
Cc1nc(Nc2ccc(O)cc2)nc(Nc2ccc(O)cc2)c1[N+](=O)[O-]	mHTT CaM bind 57
COc1ccccc1C1CC(c2ccc(Br)cc2)=NN1C(=O)c1cccnc1 (stereo unspecified)	mHTT CaM bind 53
O=C(NCCc1ccc(F)cc1)c1ccc(Cn2ccnc2)cc1	none
Cc1cccc(C2SC(=O)NC3=C2C(=O)c2ccccc23)c1 (stereo unspecified)	none
CCOc1cc(/C=C2\C(=O)Nc3ccc(Br)cc32)c(Br)cc1OC	none
COc1ccccc1/C=C1\C(=O)NN(c2ccccc2)C1=O	none
Cc1cc2[nH]c(C(=O)Nc3ccccc3Cl)c(CN3CCOCC3)c2s1	none
O=C(Nc1nnc(C2CC(=O)N(c3ccc(F)cc3)C2)o1)c1cccc(Cl)c1 (stereo unspecified)	none
Cc1cccc(-c2cc3n(n2)CCCN(C(=O)CCCc2ccccc2)C3)c1	mHTT CaM bind 56
COc1ccc(OC)c(NC(=O)C2c3ccccc3C(=O)N3CCc4ccccc4C23)c1 (stereo unspecified)	none
Cc1ccc(/C=c2\sc3nc(-c4ccccc4)nn3c2=O)cc1	none
CC(=O)OCC(OC(C)=O)C(OC(C)=O)C(OC(C)=O)C(N)=O (stereo unspecified)	none (no result: mHTT CaM bind)
NC(=O)c1cccc2c1NC(C(=O)O)C1CC=CC21 (stereo unspecified)	mHTT CaM bind 71
O=[N+]([O-])c1cc(C(F)(F)F)ccc1Sc1ccccc1	mHTT CaM bind 55
CC(C)(C)NC(=O)N1CC2CN(S(=O)(=O)c3cccc(F)c3)CC(C1)O2	none
O=S(=O)(c1ccc2nncn2c1)N(Cc1ccccc1Cl)c1ccccc1	none
Cc1nn(-c2ccc(C(=O)N3CCN(c4ccccn4)CC3)cc2)c2c1C(=O)CCC2	none
CC(C)CNC(=O)c1cc(=O)[nH]c2ccccc12	none
O=C1C2=C(Nc3ccccc3SC2c2ccc(Br)cc2)c2ccccc21 (stereo unspecified)	mHTT CaM bind 70 (no result: Pf apPOL block)
Cc1ccc(Cl)cc1NC(=O)N1CC2CCCN2c2ccccc21 (stereo unspecified)	none
COc1ccc(CC(=O)Nc2sc3c(c2C(N)=O)CCCCCC3)cc1OC	none
Cc1cc(Cl)ccc1NC(=O)N1CC2CC1CC2NC(=O)c1ccccc1 (stereo unspecified)	none
Cc1nn(CCCC(=O)Nc2sc3c(c2C#N)CCCC3)c(C)c1[N+](=O)[O-]	none
